Sampled rows, rich in hits. Any-hit rate of the full collection: about 1.4%.
S1P2 blocker = S1P2 (human) receptor antagonism; O95136; cell-based S1P2 antagonist assay, inhibition at 5 uM; 97,000 compounds, 0.21% hits; inhibition, % at 5 µM; AID 736; in the data active = inhibition above about 45%;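 note: CRE beta-lactamase reporter cells expressing human S1P2 stimulated with S1P; 0% = agonist at EC80 alone and 100% = agonist plus reference antagonist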
LYP inh 2 = LYP (human) phosphatase inhibition. inhibition, % at 2 µM. recombinant LYP catalytic domain, DiFMUP fluorescence. AID 640. Q9Y2R2. 96,000 compounds, 0.21% hits;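 active = inhibition at 2 µM at or above a set limit, the screen mean plus 3 SD, cut at about 24% in these data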;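 note: 0% = DMSO with enzyme and 100% = enzyme fully blocked by orthovanadate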
GALR2 blocker = GALR2 (human) receptor antagonism. GALR2-expressing cells, antagonist mode. O43603. 140,000 compounds, 0.39% hits. inhibition, % at 4 µM; in the data active = inhibition above about 27%;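 note: cells stimulated with galanin 1-16 at roughly its EC80; 0% = agonist challenge control and 100% = basal control without agonist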
PTPN22 act = LYP (human) phosphatase activation. 96,000 compounds, 0.11% hits. activation, % at 2 µM. recombinant LYP, DiFMUP fluorescence; 0 = plate median, 100 = signal doubled. Q9Y2R2. AID 697;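 active = activation at 2 µM above a set limit, the mean plus 5 SD, cut at about 37% in these data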
S1P2 agonist = S1P2 (human) receptor agonism. O95136. S1P2-expressing cell line, agonist reporter read-out. activation, % at 4.5 µM. 97,000 compounds, 0.46% hits. AID 729; in the data active = activation above about 16%;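 note: 0% = vehicle low control and 100% = maximal reference agonist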
GALR2 ag = agonists of human galanin receptor 2 (GALR2) | AID 803 | GALR2-expressing cells, agonist activation read-out | activation, % (no concentration beside the values) | 140,000 compounds, 0.48% hits; in the data active = activation above about 5%, passing the limit was not always enough;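 note: 0% = vehicle buffer wells and 100% = reference agonist at full effect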
GALR2 agon conf = confirmation of human galanin receptor 2 (GALR2) agonists; shares compounds with GALR2 ag; GALR2-expressing cells, agonist activation; activation, % at 5.6 µM; 460 compounds, 10% hits; in the data active = activation above about 8.4%;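 note: 0% = buffer-only vehicle wells and 100% = full reference agonist response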
BLA act counter = activates beta-lactamase reporter in GALR2 agonist counterscreen. shares compounds with GALR2 ag. CHO NFAT-bla reporter, beta-lactamase FRET activation. activation, % at 5.6 µM. 460 compounds, 10% hits;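 active = activation above the screen-wide mean activation plus 3 SD, cut at about 8% in these data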;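 note: 0% = DMSO with PBS wells and 100% = thapsigargin positive control wells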
* marks the source's active call; other numbers are inactive results; nt = not tested or not shown.

SMILES	S1P2 blocker	LYP inh 2	GALR2 blocker	PTPN22 act	S1P2 agonist	GALR2 ag	GALR2 agon conf	BLA act counter
CCOc1cc(/C=C2/C(=O)N(c3ccccc3)N=C2C)ccc1OC(=O)c1ccco1	-10	8	7	-6	-3	136*	-1	-3
CC(=O)c1ccc(OCCCC(=O)OCC(=O)N2CCN(c3ccccc3)CC2)cc1	-4	-4	13	3	-7	68*	-1	-2
Cc1cccc(CC(Cc2nc3ccccc3[nH]2)c2nc3ccccc3[nH]2)c1 (configuration not stated)	-3	-6	-11	10	-7	9	15*	29*
Cc1ccc(-n2nc(C(=O)NCc3ccc(C)o3)c3c4ccccc4n(C)c3c2=O)cc1	3	3	-17	-3	1	14*	0	-2
O=C1C=CC(=O)N1N(c1ccccc1)c1ccccc1	nt	nt	15	nt	nt	0	nt	nt
CCN(CC)S(=O)(=O)c1ccc(C)c(NC(=O)COc2ccc(Cl)cc2Br)c1	nt	nt	-7	nt	nt	10*	8	5
CCc1ccc(NC(=O)C2(c3ccccc3)CC2(Cl)Cl)cc1 (configuration not stated)	4	-6	5	9	25*	-2	nt	nt
CN1C2CCC1/C(=C\c1ccccc1F)C(=O)/C2=C/c1ccccc1F	nt	nt	2	nt	nt	-1	nt	nt
C=CCSc1nncn1/N=C/c1ccc(OC)cc1	11	1	-2	0	-9	-1	nt	nt
C=CCn1c(NS(=O)(=O)c2ccccc2)c(S(=O)(=O)c2ccc(C)cc2)c2nc3ccccc3nc21	nt	nt	-7	nt	nt	3	nt	nt
CCCCCCc1cc2cc(S(=O)(=O)c3ccc(Cl)cc3)c(=O)oc2cc1O	nt	nt	-10	nt	nt	20*	15*	46*
CC1=C(C)CC(C(=O)NNC(=O)c2cccc(Cl)c2)C(C(=O)O)C1 (configuration not stated)	nt	nt	6	nt	nt	8.2*	-1	-1
CCOC(=O)/C=c1\s/c(=C\c2ccc(C)cc2)c(=O)n1CC(=O)NCc1ccco1	nt	nt	3	nt	nt	8.2*	3	0
CC1OC2(OC1C)C(=O)Nc1ccccc12 (configuration not stated)	-10	-7	-4	9	-4	24*	-1	-3
CCCCCCNc1cc2n(c(=O)n1)CCc1cc(OC)c(OC)cc1-2	-48	8	-10	-9	30*	-1	nt	nt
COC(=O)c1sccc1NC(=O)c1cc(-c2ccc(C)cc2C)nc2ccccc12	19	-9	-2	12	-3	-2	nt	nt
CC(NC(=O)c1ccccc1NC(=O)c1ccccc1)C(=O)N1CCOCC1 (configuration not stated)	nt	nt	-9	nt	nt	-2	nt	nt
CC(=O)Nc1ccc(Nc2ncnc3c2cnn3-c2ccc(C)cc2C)cc1	-1	8	-5	-10	-7	76*	-1	-2
Cc1ccc(NC(=O)c2ccccc2NS(=O)(=O)c2ccc(Cl)s2)cc1S(=O)(=O)N1CCOCC1	nt	nt	-2	nt	nt	0	nt	nt
C=CCN(CC=C)c1cnn(-c2nc3ccccc3[nH]2)c(=O)c1Cl	-11	21	11	-21	-1	-3	nt	nt
Cc1nc2ccccn2c1C(=O)N=Nc1c(O)[nH]c2ccccc12	nt	nt	-13	nt	nt	0	nt	nt
CC(C)C1N=C2c3ccccc3N=C(SCc3cc(=O)n4ccccc4n3)N2C1=O (configuration not stated)	-4	3	-2	0	-3	2	nt	nt
COc1ccc(OC)c2sc(NC(=O)c3ccc(Br)s3)nc12	nt	nt	15	nt	nt	13*	-1	-2
COCCn1c(N)c(C(=O)NCc2cccs2)c2nc3ccccc3nc21	-33	-3	-3	2	14	11*	5	10*
Cc1ccc(C(=O)N/C(=C\c2cccs2)C(=O)NCc2cccnc2)cc1	nt	nt	17	nt	nt	-1	nt	nt
O=S(=O)(Nc1ccc2c(c1)OCO2)c1ccccc1	7	-3	1	5	-5	34*	0	-1
O=C(O)C1C(c2ccccc2)C(C(=O)Oc2ccccc2)C1c1ccccc1 (configuration not stated)	9	-4	-4	5	-6	-1	nt	nt

Source: PubChem (several laboratories)
